# Results reported in PubChem BioAssay.
# The source made the active and inactive calls. Unless noted, the rule behind the calls is not given here.
# Legend:
# [1] = HepG2 liver cancer cell viability effects, profiling panel, resazurin fluorescence, 24 h, PK04 Diversity Set (AID 1172); conditions: higher = more signal
# [2] = basal S. cerevisiae growth modulation, no modifier, primary screen, OD600, strain BY4716, 24 h, basal condition (AID 1173); conditions: OD600, 24 h, higher = more signal, called active from +8 up or from −8 down
# [3] = MM1S myeloma cell viability, profiling panel, resazurin fluorescence, basal, 24 h, PK04 Diversity Set (AID 1174); conditions: higher = more signal, called active from +8 up or from −8 down;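 note: MM1S multiple myeloma cell line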
# [4] = target: Dihydroorotate dehydrogenase (quinone), mitochondrial (Plasmodium falciparum (isolate 3D7)) (UniProt Q08210); test: PfDHODH enzyme inhibitors, primary screen, biochemical, C-terminal His tag, absorbance 600 nm (AID 1175); conditions: DCIP absorbance 600 nm, higher = more signal, called active from +8 up or from −8 down;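 note: recombinant parasite enzyme with a five histidine tag at its C terminus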
# [5] = P. aeruginosa biofilm formation inhibitors, primary screen, strain PAO1, LB-PBS medium, absorbance 600 nm (AID 1176); conditions: P. aeruginosa PAO1 growth/biofilm, A600, 12 h; higher = more signal
# [6] = S. cerevisiae RM11-1a growth modifiers, primary screen, strain RM11-1a, OD600, basal, 24 h (AID 1177); conditions: OD600, 24 h, higher = more signal, called active from +8 up or from −8 down;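 note: cultures grown under basal conditions with no added stressor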
# [7] = E. coli acrAB mutant growth effects, primary screen, E. coli filamentation inducers, strain DRC39, OD650, 24 h (AID 1178); conditions: higher = more signal, called active from +8 up or from −8 down;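 note: growth measured as culture turbidity by optical density at 650 nm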
# [8] = E. coli acrAB mutant growth effects, primary screen, E. coli filamentation inducers, strain DRC39, OD650, 48 h (AID 1179);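 note: screen aims at cell division blockers that make cells filament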; conditions: E. coli DRC39 delta-acrAB growth, higher = more signal, called active from +8 up or from −8 down
# [9] = RPMI8226 myeloma cell viability, profiling panel, resazurin fluorescence, basal, 24 h, PK04 Diversity Set (AID 1180); conditions: higher = more signal;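 note: RPMI8826 multiple myeloma cell line at 5000 cells per well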
# [10] = target: E3 ubiquitin-protein ligase XIAP (Homo sapiens) (UniProt P98170); test: XIAP binders, primary screen, biophysical, small-molecule microarray, fluorescence 635 nm (AID 1181); conditions: small-molecule microarray binding, higher = more signal;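 note: score merges 667 nm emission and signal to noise over triplicate slides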
# [11] = system: XIP peptide (Xip251-270) binding; test: small-molecule binders of XIP peptide, primary screen, biochemical, small-molecule microarray, fluorescence 635/667 nm, 0.1 µg/mL protein (AID 1182); conditions: fluorescent protein binding, 635 nm, higher = more signal, called active from +8 up or from −8 down
# [12] = system: XIP peptide (Xip251-270); test: small-molecule binders of XIP peptide, primary screen, biochemical, small-molecule microarray, fluorescence 635/667 nm, 0.5 µg/mL protein (AID 1183); conditions: small-molecule microarray binding, fluorescence 635 nm; higher = more signal
# [13] = Plasmodium falciparum growth inhibition, primary screen, strain 3D7, DAPI fluorescence, 100 nL (AID 1184);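 note: parasites grown inside human red blood cells in medium with human serum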; conditions: P. falciparum 3D7 growth, 3 d, higher = more signal
# [14] = target: Homeobox protein Hox-A13 (Mus musculus) (UniProt Q62424); test: inhibitors of HoxA13-DNA binding, primary screen, biochemical, fluorescence polarization, labeled oligonucleotide (AID 1185); conditions: 15 min, higher = more signal, called active from +8 up or from −8 down
# [15] = inhibitors of hydroxyurea-induced Chk1 phosphorylation, primary screen, imaging, HeLa, phospho-Chk1 antibody, percent positive cells (AID 1186); conditions: hydroxyurea-induced phospho-Chk1 immunofluorescence imaging, higher = more signal
# [16] = inhibitors of hydroxyurea-induced Chk1 phosphorylation, primary screen, imaging, HeLa, phospho-Chk1 nuclear intensity (AID 1187); conditions: hydroxyurea-induced phospho-Chk1 immunofluorescence imaging, higher = more signal
# Sequence of Homeobox protein Hox-A13 (Mus musculus) (Q62424 whole entry, looked up): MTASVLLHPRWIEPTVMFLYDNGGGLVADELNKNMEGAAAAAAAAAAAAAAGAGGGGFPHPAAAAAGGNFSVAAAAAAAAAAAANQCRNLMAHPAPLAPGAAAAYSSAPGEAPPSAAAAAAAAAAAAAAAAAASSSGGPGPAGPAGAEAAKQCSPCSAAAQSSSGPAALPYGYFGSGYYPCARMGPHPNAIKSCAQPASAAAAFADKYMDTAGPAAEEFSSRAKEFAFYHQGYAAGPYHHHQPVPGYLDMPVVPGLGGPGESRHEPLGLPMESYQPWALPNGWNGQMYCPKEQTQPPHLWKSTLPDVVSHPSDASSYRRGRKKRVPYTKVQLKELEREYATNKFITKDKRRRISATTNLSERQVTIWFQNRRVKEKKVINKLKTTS
# Sequence of Dihydroorotate dehydrogenase (quinone), mitochondrial (Plasmodium falciparum (isolate 3D7)) (Q08210 whole entry, looked up): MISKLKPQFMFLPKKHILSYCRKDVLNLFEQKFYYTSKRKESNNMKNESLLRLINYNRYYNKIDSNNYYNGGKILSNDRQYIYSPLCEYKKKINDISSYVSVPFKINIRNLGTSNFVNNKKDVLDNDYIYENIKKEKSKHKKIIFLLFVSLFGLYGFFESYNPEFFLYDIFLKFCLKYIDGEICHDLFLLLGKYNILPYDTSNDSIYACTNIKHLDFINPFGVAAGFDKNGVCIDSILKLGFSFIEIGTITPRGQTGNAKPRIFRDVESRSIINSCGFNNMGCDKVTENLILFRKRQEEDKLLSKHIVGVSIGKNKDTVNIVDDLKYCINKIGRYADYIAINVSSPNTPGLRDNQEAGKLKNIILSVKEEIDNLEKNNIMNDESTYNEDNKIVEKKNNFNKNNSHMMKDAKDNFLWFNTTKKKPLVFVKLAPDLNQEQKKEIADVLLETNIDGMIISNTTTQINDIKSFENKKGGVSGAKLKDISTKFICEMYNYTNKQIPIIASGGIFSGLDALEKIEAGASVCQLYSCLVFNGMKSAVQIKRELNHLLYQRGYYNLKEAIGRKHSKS
# Sequence of E3 ubiquitin-protein ligase XIAP (Homo sapiens) (P98170 whole entry, looked up): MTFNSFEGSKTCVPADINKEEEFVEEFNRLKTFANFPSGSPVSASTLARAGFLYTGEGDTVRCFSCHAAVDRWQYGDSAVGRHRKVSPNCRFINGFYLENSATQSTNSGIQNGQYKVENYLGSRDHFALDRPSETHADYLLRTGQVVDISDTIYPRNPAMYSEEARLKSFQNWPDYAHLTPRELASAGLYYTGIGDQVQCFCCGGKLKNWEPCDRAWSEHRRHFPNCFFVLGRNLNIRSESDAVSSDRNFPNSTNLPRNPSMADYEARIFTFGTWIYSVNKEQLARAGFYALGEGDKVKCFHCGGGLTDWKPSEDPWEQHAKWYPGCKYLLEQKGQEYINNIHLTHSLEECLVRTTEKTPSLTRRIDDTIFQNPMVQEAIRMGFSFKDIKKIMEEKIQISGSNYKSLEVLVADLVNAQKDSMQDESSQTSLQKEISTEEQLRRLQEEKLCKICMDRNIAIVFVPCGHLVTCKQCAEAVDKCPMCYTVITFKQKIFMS
SMILES,z-score [1],z-score [2],z-score [3],composite z-score [4],z-score [5],z-score [6],z-score [7],z-score [8],z-score [9],composite z-score [10],composite z-score [11],composite z-score [12],z-score [13],z-score [14],z-score [15],z-score [16]
COC(=O)[C@@]1(Cc2ccc(F)cc2)[C@H]2c3cc(C(=O)N(C)C)n(CCO)c3C[C@H]2CN1C(=O)c1ccccc1,-0.359,-0.092 (inactive),-0.438 (inactive),-0.844 (inactive),0.865 (inactive),-0.251 (inactive),-0.356 (inactive),-0.0099 (inactive),-0.0323,0.49,1.79 (inactive),0.39,0.196,-4.71 (inactive),-0.0514 (inactive),0.138 (inactive)
C=CCNC(=O)[C@H]1[C@@H]2C(=O)O[C@@H](c3ccccc3)[C@@H](c3ccccc3)N2[C@@H](c2ccccc2OCCO)[C@]12C(=O)N(C(=O)OCCOC)c1ccccc12,-0.293,1.52 (inactive),-1.04 (inactive),0.692 (inactive),2.98 (inactive),2 (inactive),0.225 (inactive),-0.369 (inactive),-2.9,0.0797,0.346 (inactive),0.814,-1.68,-4.77 (inactive),0.0539 (inactive),0.109 (inactive)
COc1ccc([Si](C)(C)[C@H]2[C@H](CCO)O[C@@]3(C(=O)N(Cc4ccccc4)c4ccc(N(C=O)c5ccccc5)cc43)[C@@H]2C)cc1,0.0056,1.53 (inactive),-2.24 (inactive),-0.363 (inactive),2.58 (inactive),5.16 (inactive),1.28 (inactive),0.733 (inactive),-1.28,-0.0668,0.572 (inactive),0.571,-2.74,-0.799 (inactive),1.75 (inactive),1.49 (inactive)
COCCOC(=O)N1C(=O)[C@@]2(c3cc(C#CCC(C(=O)OC)C(=O)OC)ccc31)[C@H](c1ccc(OCCO)cc1)N1[C@H](c3ccccc3)[C@H](c3ccccc3)OC(=O)[C@H]1[C@@H]2C(=O)N1CCCCCCC1,-0.0464,1.45 (inactive),0.13 (inactive),0.551 (inactive),0.83 (inactive),2.72 (inactive),-0.599 (inactive),0.0786 (inactive),0.174,0.519,0.836 (inactive),0.523,-2.09,-15.5 (active),-0.181 (inactive),0.106 (inactive)
CCCC[C@@H]1C[C@H]1[C@@H](NC(=O)Cc1ccccc1)c1ccc(Cl)cc1,1.95,0.0658 (inactive),0.625 (inactive),-1.36 (inactive),0.33 (inactive),0.335 (inactive),-0.704 (inactive),-0.162 (inactive),-4.68,-0.0103,0.155 (inactive),0.503,-0.0042,-2.08 (inactive),-0.114 (inactive),-0.588 (inactive)
COCCOC(=O)N1C(=O)[C@@]2(c3cc(C#CCCO)ccc31)[C@H](C(=O)N1CCN(c3ncccn3)CC1)[C@H]1C(=O)O[C@H](c3ccccc3)[C@H](c3ccccc3)N1[C@@H]2c1ccc(O)cc1,-0.335,-0.142 (inactive),0.359 (inactive),-1.22 (inactive),1.85 (inactive),0.135 (inactive),0.947 (inactive),1.6 (inactive),0.818,-0.031,1.43 (inactive),0.802,-0.278,-2.3 (inactive),-0.416 (inactive),-0.772 (inactive)
CC(C)N1CC=CC23O[C@@H]4C=CCCOC(=O)C4[C@H]2C(=O)N(CCCCCO)[C@@H]3C1=O (stereo partly drawn),0.613,0.848 (inactive),0.988 (inactive),-0.727 (inactive),0.0126 (inactive),0.581 (inactive),1.01 (inactive),0.798 (inactive),1.42,0.0684,0.192 (inactive),-0.386,0.263,-3.86 (inactive),-0.389 (inactive),0.0936 (inactive)
CC(C)C(=C=CC[C@@H](O)c1cccc(OCCO)c1)CCO,0.545,-1.15 (inactive),0.265 (inactive),-1.1 (inactive),0.2 (inactive),0.0632 (inactive),0.546 (inactive),0.423 (inactive),0.336,-0.127,0.202 (inactive),0.42,-0.115,-1.53 (inactive),-0.19 (inactive),0.247 (inactive)
COc1cc2c(cc1O)C(c1ccc(CN3CCCC3)cc1)N(Cc1ccc([N+](=O)[O-])o1)CC2 (stereo not drawn),-0.274,-0.547 (inactive),-0.727 (inactive),-0.412 (inactive),0.0898 (inactive),0.0464 (inactive),-0.79 (inactive),-0.259 (inactive),-0.437,0.0537,0.119 (inactive),-0.0067,-0.672,-7.64 (inactive),0.191 (inactive),0.134 (inactive)
COCCOC(=O)N1C(=O)[C@@]2(c3cc(C#CC4(O)CCCCCC4)ccc31)[C@H](c1ccccc1OCCO)N1[C@H](c3ccccc3)[C@H](c3ccccc3)OC(=O)[C@H]1[C@@H]2C(=O)N1CCCCCCC1,-0.0209,2.15 (inactive),-0.303 (inactive),0.0767 (inactive),2.05 (inactive),2.76 (inactive),-0.225 (inactive),0.003 (inactive),-0.444,0.0483,1.86 (inactive),0.727,-1.93,3.98 (inactive),-0.531 (inactive),-0.561 (inactive)
[N-]=[N+]=NCc1ccccc1C[C@]1(C(=O)N2CCCCC2)N=C(c2ccc(OCCCO)cc2)O[C@H]1c1ccccc1,0.116,1.71 (inactive),-2.13 (inactive),0.939 (inactive),-0.372 (inactive),2.8 (inactive),0.914 (inactive),1.23 (inactive),-5.14,0.17,0.404 (inactive),0.779,-2.34,-4.35 (inactive),-0.527 (inactive),-0.286 (inactive)
CC(=O)c1ccc(C(O)C2C=CC3C(=O)NC(=O)C3N2Nc2ccc(Cl)cc2Cl)cc1 (stereo not drawn),-1.16,-2.33 (inactive),-1.35 (inactive),1.16 (inactive),0.835 (inactive),1.39 (inactive),0.385 (inactive),-1.48 (inactive),-1.8,-0.0421,0.187 (inactive),0.02,-0.677,-5.84 (inactive),0.173 (inactive),0.588 (inactive)
Cc1ccc(S[C@]2(C(=O)NC3CC3)CC(=O)N(Cc3cc(C(F)(F)F)cc(C(F)(F)F)c3)[C@@H]2c2ccc(CO)cc2I)cc1,0.411,-5.11 (inactive),-2.78 (inactive),-3.55 (inactive),0.944 (inactive),-1.6 (inactive),0.0621 (inactive),0.108 (inactive),-2.23,0.723,0.102 (inactive),0.679,0.496,-2.13 (inactive),0.505 (inactive),0.924 (inactive)
Cc1c(-c2ccc(-c3ccc(Cl)c(Cl)c3)o2)nc(-c2ccccc2)c2c1CO[Si]2(C(C)C)C(C)C,0.368,-0.922 (inactive),-2 (inactive),-0.063 (inactive),0.82 (inactive),-0.569 (inactive),0.575 (inactive),0.462 (inactive),-0.639,0.504,0.401 (inactive),0.761,0.962,-1.48 (inactive),0.0151 (inactive),-0.0709 (inactive)
C=CCOC(=O)[C@H]1[C@@H]2C(=O)O[C@@H](c3ccccc3)[C@@H](c3ccccc3)N2[C@@H](c2ccc(OCCOC(=O)[C@@H]3C[C@@H]4C(=O)N[C@@H](Cc5ccccc5)C(=O)N4[C@@H]3c3ccc(O)cc3)cc2)[C@]12C(=O)Nc1ccccc12,-0.648,1.45 (inactive),-0.292 (inactive),-0.139 (inactive),3.66 (inactive),0.818 (inactive),-0.631 (inactive),-0.282 (inactive),-0.309,0.144,0.819 (inactive),0.743,-1.83,1.86 (inactive),-0.287 (inactive),-0.584 (inactive)
COCCOC(=O)N1C(=O)[C@@]2(c3cc(C#CC4(O)CCCCCC4)ccc31)[C@H](C(=O)N1CCc3cc(OC)c(OC)cc3C1)[C@H]1C(=O)O[C@H](c3ccccc3)[C@H](c3ccccc3)N1[C@@H]2c1ccc(O)cc1,-0.511,0.257 (inactive),-0.263 (inactive),0.7 (inactive),1.18 (inactive),1.39 (inactive),-0.282 (inactive),-0.252 (inactive),-0.0713,-0.0703,0.424 (inactive),0.762,-1.72,-0.363 (inactive),0.25 (inactive),0.81 (inactive)
CC(C)C[C@@H]1NC(=O)[C@H]2C[C@@H](C(=O)NCCCCCCNC(=O)CS)[C@@H](c3ccc(O)cc3)N2C1=O,0.102,0.153 (inactive),0.0815 (inactive),0.31 (inactive),0.932 (inactive),0.088 (inactive),0.236 (inactive),-0.0073 (inactive),-0.596,0.101,3.87 (inactive),0.409,0.214,-3.29 (inactive),1.15 (inactive),0.716 (inactive)
CN1C(=O)C2C(C1=O)C1C=C(c3ccc(CO)cc3)C2C(c2cccs2)N1C (stereo not drawn),-0.584,-1.59 (inactive),-0.446 (inactive),-1.46 (inactive),-2.71 (inactive),-0.0654 (inactive),0.596 (inactive),0.346 (inactive),0.343,-0.444,0.482 (inactive),-0.202,-2.32,-6.12 (inactive),-0.89 (inactive),-0.76 (inactive)
